The source made the active and inactive calls. Unless noted, the rule behind the calls is not given here.
Tests used:
[1] = A549 cell viability effects, profiling panel, calcein-AM fluorescence, 48 h, basal (AID 1162); settings: higher = more signal; note: test concentration not given here
[2] = adipocyte viability effects, profiling panel, cell-based, 3T3-L1 adipocytes, calcein-AM fluorescence, 48 h, basal (AID 1163); settings: 3T3-L1 adipocytes viability, higher = more signal; note: test concentration not given here
[3] = HepG2 cell viability effects, profiling panel, calcein-AM fluorescence, 48 h, basal (AID 1164); settings: higher = more signal; note: test concentration not given here
[4] = MM1S cell viability effects, profiling panel, calcein-AM fluorescence, 48 h, basal (AID 1165); settings: higher = more signal;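 note: viability of MM1S multiple myeloma cells under basal unstimulated conditions; test concentration not given here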
[5] = basal RPMI8226 viability, no added stimulus, profiling panel, cell-based, calcein-AM fluorescence, 48 h, PK04 Diversity Set (AID 1166); settings: RPMI8226 myeloma viability, higher = more signal;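 note: cells grown under basal conditions without added stimulus; test concentration not given here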
[6] = basal HepG2 mitochondrial membrane potential changes, profiling panel, cell-based, JC-1 fluorescence, 24 h, 100 nL compound (AID 1167); settings: higher = more signal; note: test concentration not given here
[7] = basal 3T3-L1 adipocyte mitochondrial potential changes, profiling panel, cell-based, JC-1 fluorescence, 3T3-L1 adipocytes, 24 h, 100 nL compound (AID 1168); settings: JC-1 mitochondrial fluorescence, higher = more signal, called active from +8 up or from −8 down; note: test concentration not given here
[8] = basal RPMI8226 mitochondrial membrane potential changes, profiling panel, cell-based, JC-1 fluorescence, 24 h, 100 nL compound (AID 1169); settings: RPMI8226 myeloma, JC-1 mitochondrial potential fluorescence, higher = more signal; note: test concentration not given here
[9] = basal MM1S mitochondrial membrane potential changes, profiling panel, cell-based, JC-1 fluorescence, 24 h, 100 nL compound (AID 1170); settings: higher = more signal; note: test concentration not given here
[10] = A549 lung cancer cell viability effects, profiling panel, resazurin fluorescence, 24 h, PK04 Diversity Set (AID 1171); settings: higher = more signal, called active from +8 up or from −8 down; note: test concentration not given here
[11] = HepG2 liver cancer cell viability effects, profiling panel, resazurin fluorescence, 24 h, PK04 Diversity Set (AID 1172); settings: higher = more signal; note: test concentration not given here
[12] = basal S. cerevisiae growth modulation, no modifier, primary screen, OD600, strain BY4716, 24 h, basal condition (AID 1173); settings: OD600, 24 h, higher = more signal, called active from +8 up or from −8 down
[13] = MM1S myeloma cell viability, profiling panel, resazurin fluorescence, basal, 24 h, PK04 Diversity Set (AID 1174); settings: higher = more signal, called active from +8 up or from −8 down;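 note: MM1S multiple myeloma cell line; test concentration not given here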
[14] = biological target: Dihydroorotate dehydrogenase (quinone), mitochondrial (Plasmodium falciparum (isolate 3D7)) (UniProt Q08210); experiment: PfDHODH enzyme inhibitors, primary screen, biochemical, C-terminal His tag, absorbance 600 nm (AID 1175); settings: DCIP absorbance 600 nm, higher = more signal, called active from +8 up or from −8 down;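 note: recombinant parasite enzyme with a five histidine tag at its C terminus; test concentration not given here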
[15] = P. aeruginosa biofilm formation inhibitors, primary screen, strain PAO1, LB-PBS medium, absorbance 600 nm (AID 1176); note: test concentration not given here; settings: P. aeruginosa PAO1 growth/biofilm, A600, 12 h; higher = more signal
[16] = S. cerevisiae RM11-1a growth modifiers, primary screen, strain RM11-1a, OD600, basal, 24 h (AID 1177); settings: OD600, 24 h, higher = more signal, called active from +8 up or from −8 down;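 note: cultures grown under basal conditions with no added stressor; test concentration not given here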
[17] = E. coli acrAB mutant growth effects, primary screen, E. coli filamentation inducers, strain DRC39, OD650, 24 h (AID 1178); settings: higher = more signal, called active from +8 up or from −8 down;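 note: growth measured as culture turbidity by optical density at 650 nm; test concentration not given here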
[18] = E. coli acrAB mutant growth effects, primary screen, E. coli filamentation inducers, strain DRC39, OD650, 48 h (AID 1179);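 note: screen aims at cell division blockers that make cells filament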; settings: E. coli DRC39 delta-acrAB growth, higher = more signal, called active from +8 up or from −8 down
[19] = RPMI8226 myeloma cell viability, profiling panel, resazurin fluorescence, basal, 24 h, PK04 Diversity Set (AID 1180); settings: higher = more signal;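 note: RPMI8826 multiple myeloma cell line at 5000 cells per well; test concentration not given here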
[20] = biological target: E3 ubiquitin-protein ligase XIAP (Homo sapiens) (UniProt P98170); experiment: XIAP binders, primary screen, biophysical, small-molecule microarray, fluorescence 635 nm (AID 1181); settings: small-molecule microarray binding, higher = more signal;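 note: score merges 667 nm emission and signal to noise over triplicate slides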
E3 ubiquitin-protein ligase XIAP (Homo sapiens), sequence (P98170 whole entry, looked up): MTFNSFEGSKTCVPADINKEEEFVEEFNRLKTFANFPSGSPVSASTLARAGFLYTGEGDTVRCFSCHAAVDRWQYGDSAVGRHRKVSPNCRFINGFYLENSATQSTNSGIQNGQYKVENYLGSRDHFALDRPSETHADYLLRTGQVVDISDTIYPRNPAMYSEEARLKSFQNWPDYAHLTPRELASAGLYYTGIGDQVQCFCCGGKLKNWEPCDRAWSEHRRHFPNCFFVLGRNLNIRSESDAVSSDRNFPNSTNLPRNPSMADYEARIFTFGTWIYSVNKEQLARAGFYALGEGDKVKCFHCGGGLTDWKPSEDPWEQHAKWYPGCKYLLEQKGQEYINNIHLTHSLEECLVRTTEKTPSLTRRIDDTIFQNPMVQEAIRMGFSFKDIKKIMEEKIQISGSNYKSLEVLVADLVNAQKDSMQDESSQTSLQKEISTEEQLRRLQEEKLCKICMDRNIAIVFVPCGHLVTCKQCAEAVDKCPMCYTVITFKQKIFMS

Dihydroorotate dehydrogenase (quinone), mitochondrial (Plasmodium falciparum (isolate 3D7)), sequence (Q08210 whole entry, looked up): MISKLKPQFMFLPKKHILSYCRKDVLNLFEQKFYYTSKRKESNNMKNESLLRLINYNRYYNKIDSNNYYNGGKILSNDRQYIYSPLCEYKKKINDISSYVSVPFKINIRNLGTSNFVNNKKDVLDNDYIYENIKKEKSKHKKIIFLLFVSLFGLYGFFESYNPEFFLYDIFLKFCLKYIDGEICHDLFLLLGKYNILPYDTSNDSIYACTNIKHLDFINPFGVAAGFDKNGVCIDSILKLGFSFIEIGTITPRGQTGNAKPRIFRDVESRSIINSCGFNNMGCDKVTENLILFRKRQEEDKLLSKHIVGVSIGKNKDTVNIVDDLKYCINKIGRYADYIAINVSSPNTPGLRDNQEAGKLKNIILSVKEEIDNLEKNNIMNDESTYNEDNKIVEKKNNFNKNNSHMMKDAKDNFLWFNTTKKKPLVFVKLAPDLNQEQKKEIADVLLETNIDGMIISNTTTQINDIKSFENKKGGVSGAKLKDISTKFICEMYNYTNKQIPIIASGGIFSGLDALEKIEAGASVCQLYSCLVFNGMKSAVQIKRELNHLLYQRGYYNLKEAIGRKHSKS

SMILES | z-score [1] | z-score [2] | z-score [3] | z-score [4] | z-score [5] | z-score [6] | z-score [7] | z-score [8] | z-score [9] | z-score [10] | z-score [11] | z-score [12] | z-score [13] | composite z-score [14] | z-score [15] | z-score [16] | z-score [17] | z-score [18] | z-score [19] | composite z-score [20]
CC=CC(O)C1C=CC2C(=O)NC(=O)C2N1Nc1ccccn1 (stereo not given) | 0.0403 | -1.24 | -0.154 | -0.228 | -0.496 | 0.0853 | -0.288 (inactive) | 0.137 | -0.121 | -1.14 (inactive) | -1.45 | 0.866 (inactive) | -0.949 (inactive) | 0.434 (inactive) | 0.667 (inactive) | 1.83 (inactive) | -0.837 (inactive) | 0.272 (inactive) | -0.349 | -0.031
COCCOC(=O)N1C(=O)[C@@]2(c3ccccc31)[C@H](c1ccccc1OCCO)N1[C@H](c3ccccc3)[C@H](c3ccccc3)OC(=O)[C@H]1[C@@H]2C(N)=O | -1.59 | 0.61 | -1.85 | -3.32 | -4.57 | -0.88 | -0.27 (inactive) | -1.15 | -1.21 | -1.78 (inactive) | -0.704 | 1.82 (inactive) | -2.78 (inactive) | 0.565 (inactive) | 2.07 (inactive) | 1.98 (inactive) | 0.322 (inactive) | -0.528 (inactive) | -4.57 | -0.288
Cc1c(NC(=O)/C(C#N)=C/c2ccccc2Cl)c(=O)n(-c2ccccc2)n1C | 1.62 | 0.228 | 1.02 | 0.867 | 1.52 | 0.771 | 1.14 (inactive) | -0.0416 | -1.04 | -0.357 (inactive) | 0.294 | -1.08 (inactive) | 0.242 (inactive) | -1.73 (inactive) | 0.543 (inactive) | -0.688 (inactive) | 1.17 (inactive) | 1.36 (inactive) | 0.0753 | 0.197
[N-]=[N+]=NCc1ccccc1[C@H]1OC(c2ccc(OCCCO)cc2)=N[C@@]1(Cc1ccccc1)C(=O)NCCN1CCOCC1 | 0.526 | 1.06 | 0.688 | -2.51 | -1.2 | 1.51 | -0.0131 (inactive) | -0.815 | 0.45 | 1.19 (inactive) | 0.292 | -1.62 (inactive) | -0.206 (inactive) | -0.905 (inactive) | 1.26 (inactive) | -0.557 (inactive) | 2.89 (inactive) | 0.763 (inactive) | 0.16 | 0.785
CN(C)C(=O)[C@@]1(Cc2ccccc2)COC(c2ccc(OCCCO)cc2)=N1 | 0.0581 | -0.538 | -0.0485 | -1.22 | 0.726 | -0.455 | -0.384 (inactive) | 0.0953 | -1.17 | -0.193 (inactive) | -0.272 | -3.27 (inactive) | -0.403 (inactive) | 0.263 (inactive) | -0.841 (inactive) | 0.536 (inactive) | 0.704 (inactive) | 1.19 (inactive) | 0.449 | 0.521
C=C(/C(=C/C[C@@H](OC(=O)c1ccncc1)c1cccc(OCCO)c1)c1cnc2ccccc2c1)C(C)C | 0.509 | 1.55 | 0.0856 | -2.52 | -0.467 | 1.42 | -0.45 (inactive) | -0.533 | 0.817 | 0.128 (inactive) | -0.118 | -1.48 (inactive) | -0.59 (inactive) | -5.68 (inactive) | 1.86 (inactive) | 0.152 (inactive) | -0.192 (inactive) | -0.284 (inactive) | 0.0866 | 0.227
Cc1ccc(S[C@]2(C(=O)NCC(C)C)CC(=O)N(C3Cc4ccccc4C3)[C@@H]2c2ccc(CO)cc2I)cc1 | 0.168 | -0.492 | -0.455 | -2.37 | -2.6 | -0.534 | -0.233 (inactive) | -0.107 | -1.76 | -0.105 (inactive) | 0.0073 | -1.51 (inactive) | -2.16 (inactive) | -0.0634 (inactive) | 0.503 (inactive) | 0.207 (inactive) | -0.0452 (inactive) | -0.138 (inactive) | -2.55 | -0.214
CN1C(=O)[C@@]2(Cc3ccccc3)N=C(c3ccc(OCCCO)cc3)O[C@H]2c2ccccc21 | -1.11 | -0.597 | -1.61 | -2.71 | -4.45 | 0.384 | 1.69 (inactive) | -1.26 | -1.89 | -0.788 (inactive) | -0.286 | -6.2 (inactive) | -2.4 (inactive) | 0.271 (inactive) | 1.14 (inactive) | 0.202 (inactive) | 0.432 (inactive) | 0.514 (inactive) | -1.99 | 0.283
C=C(CCCC)C(=O)CC[C@H](OC(C)=O)c1ccc(OCCO)cc1 | 0.95 | 3.04 | -0.0781 | -2.86 | -3.54 | 0.764 | -0.387 (inactive) | -0.248 | -1.39 | 0.697 (inactive) | 0.574 | -3.3 (inactive) | -0.464 (inactive) | -0.788 (inactive) | 0.0022 (inactive) | -2.33 (inactive) | -0.0158 (inactive) | 0.539 (inactive) | -0.939 | 0.648
